Hits are enriched below; roughly 4.7% of the tested compounds scored in any of these assays.
PfHsp90 yeast 2: growth inhibition of yeast expressing Plasmodium Hsp90; AID 504621; 0.32% of 310,000 active; S. cerevisiae expressing PfHsp90, BacTiter-Glo ATP, 48 h; yeast lacking PDR1 and PDR3 efflux regulators; inhibition, % at 9.4 µM;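 active = every replicate shows inhibition above about 80%, whatever the replicate mean, limit read from the data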
SKKanGAS inh: SKKanGAS growth inhibition | S. pyogenes SKKanGAS, kanamycin growth, BacTiter-Glo, 6 h | inhibition, % at 7.5 µM | 1.3% of 300,000 active | AID 1662;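 active = mean replicate score, as percent of positive control median, at least 50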;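 also: strain carries kanamycin resistance gene driven by streptokinase promoter and grows in 40 µg/ml kanamycin; loss of luminescence reflects streptokinase promoter inhibition or plain growth inhibition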
tim23-1 inh: tim23-1 yeast growth inhibition | AID 463212 | inhibition, % at 20 µM | S. cerevisiae tim23-1 growth, BacTiter-Glo luminescence, 24 h | 1.3% of 330,000 active;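 active = growth inhibition of the mutant yeast at or above 50%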;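 also: temperature-sensitive mutant grown at 25 °C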
EBI2 block: EBI2 (human) antagonism; EBI2 beta-arrestin recruitment, luminescence, 7a,25-OHC stimulated; inhibition, % at 5 µM; 0.81% of 360,000 active; P32249; in the data active = inhibition above about 38%;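 also: enzyme fragment complementation signal reports receptor beta-arrestin coupling in cells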
Target sequence (P32249 whole entry, looked up, the tested form may be a part): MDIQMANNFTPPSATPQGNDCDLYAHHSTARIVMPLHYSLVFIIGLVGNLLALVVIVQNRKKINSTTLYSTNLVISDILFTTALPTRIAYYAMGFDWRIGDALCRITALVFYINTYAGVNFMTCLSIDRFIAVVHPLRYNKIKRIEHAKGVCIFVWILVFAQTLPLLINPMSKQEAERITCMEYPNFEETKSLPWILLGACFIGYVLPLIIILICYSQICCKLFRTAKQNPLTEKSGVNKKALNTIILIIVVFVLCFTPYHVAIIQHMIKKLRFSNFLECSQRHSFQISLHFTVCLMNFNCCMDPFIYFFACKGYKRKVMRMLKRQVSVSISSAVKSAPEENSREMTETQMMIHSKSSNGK
TIM10 inh: growth inhibitors of TIM10 yeast strain. inhibition, % at 10 µM. 1.4% of 330,000 active. S. cerevisiae TIM10 strain growth, BacTiter-Glo luminescence, 24 h;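 active = inhibition of 40% or more at the single tested concentration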;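 also: wild-type TIM10 isogenic control strain grown at permissive 25 °C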
tim10-1 inh: growth inhibitors of tim10-1 mutant yeast; 2.2% of 330,000 active; S. cerevisiae tim10-1 ts strain growth, BacTiter-Glo, 24 h; AID 463190; inhibition, % at 20 µM;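 active = inhibition of at least 40%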;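 also: mutant grown at 25 °C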
tim10-1 confirm: confirmation of tim10-1 mutant yeast growth inhibitors. shares compounds with tim10-1 inh. S. cerevisiae tim10-1 ts strain growth, BacTiter-Glo, 24 h. inhibition, % at 20 µM. 56% of 7,400 active. AID 463213;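 active = inhibition of yeast growth at or above a set limit in either of two repeat tests at 20 µM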;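 also: tim10-1 mutant grown at permissive 25 °C to find synthetic lethal compounds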
A number is an active result.

What do the screens show for `C=CCn1c(SCc2ccc(C#N)cc2)nnc1-c1ccc(C)cc1`?
SKKanGAS inh: inactive; tim23-1 inh: inactive; EBI2 block: inactive; TIM10 inh: inactive; tim10-1 inh: 44.4; tim10-1 confirm: inactive

Results for CNc1ccccc1C(C)(C)c1cc(-c2cccc(Br)c2)no1 ?
PfHsp90 yeast 2: inactive; SKKanGAS inh: inactive; tim23-1 inh: inactive; EBI2 block: inactive; TIM10 inh: inactive; tim10-1 inh: inactive

What do the screens show for `CCCCN(C(=O)Cc1cccc(F)c1)c1c(N)n(CCC)c(=O)[nH]c1=O`?
PfHsp90 yeast 2: inactive; SKKanGAS inh: inactive; tim23-1 inh: inactive; EBI2 block: inactive; TIM10 inh: inactive; tim10-1 inh: inactive

Results for O=C(c1ccc(Cl)c([N+](=O)[O-])c1)N1CCN(c2ccccn2)CC1 ?
PfHsp90 yeast 2: inactive; SKKanGAS inh: inactive; tim23-1 inh: inactive; EBI2 block: inactive; TIM10 inh: inactive; tim10-1 inh: inactive

Results for O=C(Nc1nc2ccc(F)cc2s1)c1cccs1 ?
PfHsp90 yeast 2: inactive; SKKanGAS inh: inactive; tim23-1 inh: inactive; EBI2 block: inactive; TIM10 inh: inactive; tim10-1 inh: 41; tim10-1 confirm: 32

How did O=C1CC(N2CCCCCC2)C(=O)N1c1ccc(F)cc1 (centres undefined) do in these assays?
SKKanGAS inh: inactive; tim23-1 inh: inactive; EBI2 block: inactive; TIM10 inh: inactive; tim10-1 inh: 53.6; tim10-1 confirm: 45.0

What do the screens show for `O=C(Nc1cccc2cccnc12)c1ccc2c(c1)OCCO2`?
PfHsp90 yeast 2: inactive; SKKanGAS inh: inactive; tim23-1 inh: inactive; EBI2 block: inactive; TIM10 inh: inactive; tim10-1 inh: 41.0; tim10-1 confirm: inactive

What do the screens show for `CN(C)/C=N/c1ncc(C(=O)c2ccc3ccccc3c2)s1`?
SKKanGAS inh: inactive; tim23-1 inh: inactive; EBI2 block: inactive; TIM10 inh: inactive; tim10-1 inh: inactive

What do the screens show for `O=C(Nc1ccc(N=Nc2ccccc2)c(NC(=O)C2CCCO2)c1)C1CCCO1` (centres undefined)?
PfHsp90 yeast 2: inactive; SKKanGAS inh: inactive; tim23-1 inh: inactive; EBI2 block: inactive; TIM10 inh: inactive; tim10-1 inh: inactive

Results for COc1ccccc1-c1noc(CCC(=O)Nc2cc(C(F)(F)F)ccc2Cl)n1 ?
SKKanGAS inh: inactive; tim23-1 inh: inactive; EBI2 block: inactive; TIM10 inh: inactive; tim10-1 inh: 43; tim10-1 confirm: inactive

How did O/N=C/c1ccc(OCc2ccccc2F)c(Cl)c1 do in these assays?
PfHsp90 yeast 2: inactive; SKKanGAS inh: inactive; tim23-1 inh: inactive; EBI2 block: inactive; TIM10 inh: inactive; tim10-1 inh: 41; tim10-1 confirm: inactive

Results for CC(C)CCNC(=O)CCSCCC(=O)NCCC(C)C ?
PfHsp90 yeast 2: inactive; SKKanGAS inh: inactive; tim23-1 inh: inactive; EBI2 block: inactive; TIM10 inh: inactive; tim10-1 inh: inactive

Results for N#CC(C#N)=Cc1cc2ccccc2nc1N1CCOCC1 ?
PfHsp90 yeast 2: inactive; SKKanGAS inh: inactive; tim23-1 inh: inactive; EBI2 block: inactive; TIM10 inh: inactive; tim10-1 inh: 44; tim10-1 confirm: inactive

What do the screens show for `Cc1ccc(NC(=O)/C=C/c2ccco2)cc1S(=O)(=O)N1CCCCCC1`?
PfHsp90 yeast 2: inactive; SKKanGAS inh: inactive; tim23-1 inh: inactive; EBI2 block: inactive; TIM10 inh: inactive; tim10-1 inh: inactive

What do the screens show for `Cc1ccc(-c2ccc([C@H]3[C@H]4C=CC[C@@H](C)[C@@H]4C(=O)N3Cc3ccccc3)c(F)c2)cc1`?
PfHsp90 yeast 2: inactive; SKKanGAS inh: inactive; tim23-1 inh: inactive; EBI2 block: inactive; TIM10 inh: inactive; tim10-1 inh: inactive

Results for CCOC(=O)c1cc(OCC)c2c(ccc3cc(OC)ccc32)n1 ?
EBI2 block: inactive

What do the screens show for `COCCN(C(=S)Nc1ccc(C)cc1)C(C)c1ccco1` (centres undefined)?
PfHsp90 yeast 2: inactive; SKKanGAS inh: inactive; tim23-1 inh: inactive; EBI2 block: inactive; TIM10 inh: inactive; tim10-1 inh: inactive

How did CN(C)C(=O)C12CCC(C)(c3nc4ccccc4nc31)C2(C)C (centres undefined) do in these assays?
PfHsp90 yeast 2: inactive; SKKanGAS inh: inactive; tim23-1 inh: inactive; EBI2 block: inactive; TIM10 inh: inactive; tim10-1 inh: 42; tim10-1 confirm: inactive

What do the screens show for `Nc1nc(OCC2CCCCC2)c2[nH]cnc2n1`?
PfHsp90 yeast 2: inactive; SKKanGAS inh: inactive; tim23-1 inh: inactive; EBI2 block: inactive; TIM10 inh: inactive; tim10-1 inh: inactive

What do the screens show for `Cc1sc2nc[nH]c(=S)c2c1-c1ccccc1`?
PfHsp90 yeast 2: inactive; SKKanGAS inh: inactive; tim23-1 inh: inactive; EBI2 block: inactive; TIM10 inh: inactive; tim10-1 inh: 40; tim10-1 confirm: inactive

What do the screens show for `COc1cc(/C=N/NC(=O)Nc2cccc3nsnc23)cc(OC)c1OC`?
PfHsp90 yeast 2: inactive; SKKanGAS inh: inactive; EBI2 block: inactive

What do the screens show for `O=C(O)c1ccc(-c2nnn(Cc3cccc(C(F)(F)F)c3)n2)cc1`?
PfHsp90 yeast 2: inactive; SKKanGAS inh: inactive; tim23-1 inh: inactive; EBI2 block: inactive; TIM10 inh: inactive; tim10-1 inh: inactive

Results for CCNC(=S)NNC(=O)c1cc(-c2ccccc2C)nc2ccccc12 ?
PfHsp90 yeast 2: inactive; SKKanGAS inh: inactive; tim23-1 inh: inactive; EBI2 block: inactive; TIM10 inh: inactive; tim10-1 inh: 46.1; tim10-1 confirm: 46.3

Results for COc1ccc(Cn2c(/C=C/c3ccccc3)nc3ccccc32)cc1 ?
SKKanGAS inh: inactive; tim23-1 inh: inactive; EBI2 block: 42; TIM10 inh: inactive; tim10-1 inh: 46; tim10-1 confirm: inactive

Results for O=C(NC(=S)Nc1cccc(C(F)(F)F)c1)c1csnn1 ?
PfHsp90 yeast 2: inactive; SKKanGAS inh: inactive; tim23-1 inh: inactive; EBI2 block: inactive; TIM10 inh: inactive; tim10-1 inh: 52; tim10-1 confirm: 36

How did N/C(=N\OC(=O)c1cccc2ccccc12)c1cccc([N+](=O)[O-])c1 do in these assays?
PfHsp90 yeast 2: inactive; SKKanGAS inh: inactive; tim23-1 inh: inactive; EBI2 block: inactive; TIM10 inh: inactive; tim10-1 inh: inactive

Results for NS(=O)(=O)c1ccc(CCNC(=O)c2ccc(S(=O)(=O)N3CCCCC3)cc2)cc1 ?
PfHsp90 yeast 2: inactive; SKKanGAS inh: inactive; tim23-1 inh: inactive; EBI2 block: inactive; TIM10 inh: inactive; tim10-1 inh: inactive

What do the screens show for `COc1ccc(-c2cn3c4c(sc3n2)CCCC4)cc1`?
PfHsp90 yeast 2: inactive; SKKanGAS inh: inactive; tim23-1 inh: inactive; EBI2 block: inactive; TIM10 inh: inactive; tim10-1 inh: 41; tim10-1 confirm: inactive

How did CCC(CC)=NNc1cccc([N+](=O)[O-])c1 do in these assays?
PfHsp90 yeast 2: inactive; SKKanGAS inh: inactive; tim23-1 inh: inactive; EBI2 block: inactive; TIM10 inh: inactive; tim10-1 inh: inactive

Bioassay records from PubChem.
